Test results published in PubChem BioAssay AID1159580 (chemical genetic matrix, 2015).
Screen size: about 5,500 compounds; about 2,000 (36%) were called active. About 18% were inconclusive and are not listed. The list shows a part of the results. Values without a mark were called inactive. Cut-off read from the data, not from the text of the source: active = normalized growth mostly below about 0.91 (no sharp cut-off); inconclusive = no clear call, values can overlap the other calls; inactive = mostly above about 0.92.

Assay: chemical genetic growth profiling, strain panel (AID 1159580);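 note: tested at 20 µM; growth read once vehicle control cultures reached saturation at 30 °C; 1 = growth at the plate median or of vehicle wells; lower values mean less growth of the strain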
Details: growth OD

Structure (SMILES): c1ccc2[nH]c(-c3cscn3)nc2c1
- normalized growth (S. cerevisiae deletion strains, locus YKL068W, active compounds read low): 1
- normalized growth (S. cerevisiae deletion strains, locus YKL085W, strain MDH1 (second series), active compounds read low): 0.996
- normalized growth (S. cerevisiae deletion strains, locus YKL085W, strain MDH1, active compounds read low): 0.996
- normalized growth (S. cerevisiae deletion strains, locus YKL160W, strain elf1, active compounds read low): 1.01
- normalized growth (S. cerevisiae deletion strains, locus YKL190W, strain CNB1, active compounds read low): 0.993
- normalized growth (S. cerevisiae deletion strains, locus YKR001C, strain vps1, active compounds read low): 0.976
- normalized growth (S. cerevisiae deletion strains, locus YKR026C, strain gcn3, active compounds read low): 1.02
- normalized growth (S. cerevisiae deletion strains, locus YKR091W, strain srl3, active compounds read low): 1.01
- normalized growth (S. cerevisiae deletion strains, locus YLL001W, strain dnm1, active compounds read low): 1
- normalized growth (S. cerevisiae deletion strains, locus YLL026W, active compounds read low): 1.01
- normalized growth (S. cerevisiae deletion strains, locus YLL041C, strain sdh2, active compounds read low): 1.02
- normalized growth (S. cerevisiae deletion strains, locus YLR027C, strain aat2, active compounds read low): 1.01
- normalized growth (S. cerevisiae deletion strains, locus YLR039C, strain RIC1, active compounds read low): 0.963
- normalized growth (S. cerevisiae deletion strains, locus YLR058C, strain SHM2, active compounds read low): 0.997
- normalized growth (S. cerevisiae deletion strains, locus YLR102C, strain apc9, active compounds read low): 1.01
- normalized growth (S. cerevisiae deletion strains, locus YLR113W, strain HOG1, active compounds read low): 0.985
- normalized growth (S. cerevisiae deletion strains, locus YLR221C, strain rsa3, active compounds read low): 0.97
- normalized growth (S. cerevisiae deletion strains, locus YLR258W, strain gsy2, active compounds read low): 0.968
- normalized growth (S. cerevisiae deletion strains, locus YLR262C, strain YPT6 (second series), active compounds read low): 0.95
- normalized growth (S. cerevisiae deletion strains, locus YLR262C, strain YPT6, active compounds read low): 0.968
- normalized growth (S. cerevisiae deletion strains, locus YLR268W, strain sec22, active compounds read low): 0.945
- normalized growth (S. cerevisiae deletion strains, locus YLR320W, strain mms22, active compounds read low): 0.899
- normalized growth (S. cerevisiae deletion strains, locus YLR330W, strain CHS5, active compounds read low): 0.995
- normalized growth (S. cerevisiae deletion strains, locus YLR342W, strain FKS1 (second series), active compounds read low): 1.01
- normalized growth (S. cerevisiae deletion strains, locus YLR342W, strain FKS1, active compounds read low): 1
- normalized growth (S. cerevisiae deletion strains, locus YLR357W, strain rsc2, active compounds read low): 0.984
- normalized growth (S. cerevisiae deletion strains, locus YLR370C, strain arc18, active compounds read low): 0.975
- normalized growth (S. cerevisiae deletion strains, locus YLR371W, strain rom2, active compounds read low): 1.02
- normalized growth (S. cerevisiae deletion strains, locus YLR384C, strain iki3, active compounds read low): 1.01
- normalized growth (S. cerevisiae deletion strains, locus YLR418C, strain cdc73, active compounds read low): 0.979
- normalized growth (S. cerevisiae deletion strains, locus YML016C, strain PPZ1, active compounds read low): 0.997
- normalized growth (S. cerevisiae deletion strains, locus YML032C, strain rad52, active compounds read low): 0.979
- normalized growth (S. cerevisiae deletion strains, locus YML120C, strain ndi1, active compounds read low): 1
- normalized growth (S. cerevisiae deletion strains, locus YML124C, strain tub3, active compounds read low): 0.636 (active)
- normalized growth (S. cerevisiae deletion strains, locus YMR058W, strain fet3, active compounds read low): 0.993
- normalized growth (S. cerevisiae deletion strains, locus YMR078C, strain ctf18, active compounds read low): 1
- normalized growth (S. cerevisiae deletion strains, locus YMR125W, strain sto1, active compounds read low): 1.04
- normalized growth (S. cerevisiae deletion strains, locus YMR129W, active compounds read low): 1.01
- normalized growth (S. cerevisiae deletion strains, locus YMR205C, strain PFK2, active compounds read low): 0.982
- normalized growth (S. cerevisiae deletion strains, locus YMR223W, strain ubp8, active compounds read low): 1.02
- normalized growth (S. cerevisiae deletion strains, locus YMR231W, strain pep5, active compounds read low): 1.02
- normalized growth (S. cerevisiae deletion strains, locus YMR263W, strain SAP30, active compounds read low): 0.973
- normalized growth (S. cerevisiae deletion strains, locus YMR307W, strain GAS1, active compounds read low): 0.928
- normalized growth (S. cerevisiae deletion strains, locus YNL067W, strain RPL9B, active compounds read low): 0.961
- normalized growth (S. cerevisiae deletion strains, locus YNL071W, strain lat1, active compounds read low): 0.954
- normalized growth (S. cerevisiae deletion strains, locus YNL128W, strain TEP1, active compounds read low): 1.01
- normalized growth (S. cerevisiae deletion strains, locus YNL153C, strain GIM3, active compounds read low): 0.0845 (active)
- normalized growth (S. cerevisiae deletion strains, locus YNL183C, strain NPR1, active compounds read low): 0.927
- normalized growth (S. cerevisiae deletion strains, locus YNL209W, strain ssb2, active compounds read low): 0.984
- normalized growth (S. cerevisiae deletion strains, locus YNL233W, strain BNI4, active compounds read low): 0.958
- normalized growth (S. cerevisiae deletion strains, locus YNL248C, strain rpa49, active compounds read low): 1.01
- normalized growth (S. cerevisiae deletion strains, locus YNL250W, strain rad50, active compounds read low): 1.04
- normalized growth (S. cerevisiae deletion strains, locus YNL271C, strain bni1, active compounds read low): 1
- normalized growth (S. cerevisiae deletion strains, locus YNL298W, strain CLA4, active compounds read low): 1.01
- normalized growth (S. cerevisiae deletion strains, locus YNL307C, strain MCK1, active compounds read low): 1
- normalized growth (S. cerevisiae deletion strains, locus YNL322C, strain KRE1 (second series), active compounds read low): 0.991
- normalized growth (S. cerevisiae deletion strains, locus YNL322C, strain KRE1, active compounds read low): 0.987
- normalized growth (S. cerevisiae deletion strains, locus YNR049C, strain mso1, active compounds read low): 1.01
- normalized growth (S. cerevisiae deletion strains, locus YNR052C, strain pop2, active compounds read low): 0.983
- normalized growth (S. cerevisiae deletion strains, locus YOL012C, strain htz1): 2.38
- normalized growth (S. cerevisiae deletion strains, locus YOL147C, strain pex11, active compounds read low): 1.01
- normalized growth (S. cerevisiae deletion strains, locus YOR001W, strain rrp6, active compounds read low): 1
- normalized growth (S. cerevisiae deletion strains, locus YOR061W, strain CKA2, active compounds read low): 0.996
- normalized growth (S. cerevisiae deletion strains, locus YOR069W, strain VPS5, active compounds read low): 1
- normalized growth (S. cerevisiae deletion strains, locus YOR070C, strain gyp1, active compounds read low): 0.991
- normalized growth (S. cerevisiae deletion strains, locus YOR080W, strain dia2, active compounds read low): 1.01
- normalized growth (S. cerevisiae deletion strains, locus YOR083W, strain WHI5, active compounds read low): 0.977
- normalized growth (S. cerevisiae deletion strains, locus YOR106W, strain vam3, active compounds read low): 1.03
- normalized growth (S. cerevisiae deletion strains, locus YOR136W, strain idh2, active compounds read low): 0.995
- normalized growth (S. cerevisiae deletion strains, locus YOR144C, strain elg1, active compounds read low): 1.02
- normalized growth (S. cerevisiae deletion strains, locus YOR184W, strain ser1, active compounds read low): 0.932
- normalized growth (S. cerevisiae deletion strains, locus YOR231W, strain MKK1, active compounds read low): 1
- normalized growth (S. cerevisiae deletion strains, locus YOR265W, strain rbl2, active compounds read low): 0.997
- normalized growth (S. cerevisiae deletion strains, locus YOR270C, strain vph1, active compounds read low): 0.961
- normalized growth (S. cerevisiae deletion strains, locus YOR290C, strain snf2, active compounds read low): 0.944
- normalized growth (S. cerevisiae deletion strains, locus YOR316C, strain cot1, active compounds read low): 0.998
- normalized growth (S. cerevisiae deletion strains, locus YPL051W, strain arl3, active compounds read low): 0.991
- normalized growth (S. cerevisiae deletion strains, locus YPL078C, strain atp4, active compounds read low): 0.995
- normalized growth (S. cerevisiae deletion strains, locus YPL106C, strain sse1, active compounds read low): 1.08
- normalized growth (S. cerevisiae deletion strains, locus YPL240C, strain hsp82, active compounds read low): 0.997
- normalized growth (S. cerevisiae deletion strains, locus YPL241C, strain CIN2, active compounds read low): 0.0871 (active)
- normalized growth (S. cerevisiae deletion strains, locus YPL256C, strain CLN2, active compounds read low): 0.957
- normalized growth (S. cerevisiae deletion strains, locus YPR119W, strain clb2, active compounds read low): 1.01
- normalized growth (S. cerevisiae deletion strains, locus YPR141C, strain kar3, active compounds read low): 1.01
- normalized growth (S. cerevisiae deletion strains, locus YPR163C, strain tif3, active compounds read low): 1
- normalized growth (S. cerevisiae deletion strains, locus YPR167C, strain met16, active compounds read low): 1
- normalized growth (S. cerevisiae deletion strains, strain wtn01, active compounds read low): 0.977
- normalized growth (S. cerevisiae strains, strain wild type, active compounds read low): 0.995
